Test results published in PubChem BioAssay (NCATS).
Values joined by “and” are separate entries in the source; they are usually repeats but may differ in a detail not shown here. Identical values can stand only once. Results filed as inconclusive are left out. Entries that show only a call come without a potency. Active and inactive are the calls of the source. Unless noted, calls come from the whole dose curve; as a rule, active = well fitted curve in the direction sought with a large enough effect; inconclusive = small, poorly fitted or top-dose-only effect, or another doubt; inactive = no such curve, though single readings can be large; an effect the other way counts as inactive or inconclusive.

Experiments:
[1] = molecular target: T1, Hexokinase-4 (Homo sapiens) + Glucokinase regulatory protein (Homo sapiens) (UniProt P35557+Q14397); experiment: qHTS assay for inhibitors of recombinant human GCK-GKRP interaction: Diaphorase-coupled assay (AID 743205)
Summary of the method: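 Resorufin fluorescence (525/590 nm), read each minute over 30 min, reports GCK activity coupled via G6PDH and diaphorase. Reaction: 10 nM GST-GCK, 10 nM FLAG-GKRP, 5 mM glucose, 0.4 mM ATP, 0.15 mM NADP+, 0.1 mM resazurin.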

[2] = molecular target: T1, Hexokinase-4 (Homo sapiens) + Glucokinase regulatory protein (Homo sapiens); experiment: qHTS assay for inhibitors of recombinant human GCK-GKRP interaction: ADP-Glo assay (AID 743206)
Summary of the method: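 Pin-transferred compounds meet a 15 nM GST-GCK/15 nM FLAG-GKRP/2 uM S6P mix (dispense concentrations). ATP is then added to 0.4 mM final with 5 mM glucose, and the reaction runs 60 min at room temperature. ADP is quantified luminescently.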

[3] = molecular target: T1, Hexokinase-4 (Homo sapiens) + Glucokinase regulatory protein (Homo sapiens); experiment: qHTS assay for inhibitors of recombinant human GCK-GKRP interaction: HTRF assay (AID 743207)
Summary of the method: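 HTRF read-out (ex 320 nm; 615/665 nm emission) after 60 min RT equilibration of 5 nM GST-GCK, 5 nM FLAG-GKRP, 2 uM S6P, compound and anti-FLAG/anti-GST detection antibodies; signal normalized between DMSO wells with and without GCK.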

[4] = qHTS Assay for Identifying Gametocytocidal Compounds (AID 743244); note: potency is the fitted concentration of half-maximal effect;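 for max response: actives lower the fluorescent signal which means gametocytes are killed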; conditions: P. falciparum 3D7 stage III-V gametocytes, alamarBlue, 72 h; max response: stronger effect = lower value
Summary of the method: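 In this qHTS viability screen, late-stage 3D7 gametocytes are incubated with compound for 72 h, then with alamarBlue for 24 h; reduced resorufin fluorescence marks killing.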

[5] = qHTS profiling of the MIPE4 collection as inhibitors of Plasmodium falciparum (3D7) proliferation (AID 743344; call rule not given here); conditions: P. falciparum 3D7 in erythrocytes, SYBR Green DNA fluorescence, 72 h; at 28.5 µM (top of the series) unless noted
Summary of the method: (§1)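 Parasite DNA was quantified by SYBR Green I fluorescence (ex 485, em 535 nm) after overnight lysis in saponin/Triton buffer at room temperature. Cultures at 0.3% parasitemia and 2.5% hematocrit were first exposed to compound for 72 h at 37 C; signals were normalised to artemisinin (0.29 uM) and vehicle wells.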

[6] = qHTS profiling for inhibitors of Plasmodium falciparum (3D7) proliferation (AID 743322; call rule not given here;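 note: infected erythrocytes exposed to compound for 72 h before lysis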); conditions: P. falciparum 3D7 proliferation; at 28.7 µM (top of the series) unless noted
Summary of the method: as §1

[7] = qHTS profiling for inhibitors of Plasmodium falciparum (DD2) proliferation (AID 743323; call rule not given here); conditions: lower = more inhibition; at 28.7 µM (top of the series) unless noted
Summary of the method: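 1536-well qHTS; infected RBCs 0.3% parasitemia/2.5% Hct final; cpd 72 h 37 C 5% CO2; lysis buffer + SYBR Green I, o/n RT dark; FI 485/535; norm. to 0.29 uM artemisinin and DMSO, plate-stack corrected.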

[8] = qHTS profiling for inhibitors of Plasmodium falciparum (HB3) proliferation (AID 743324); conditions: Plasmodium falciparum HB3 blood-stage proliferation; at 28.7 µM (top of the series) unless noted
Summary of the method: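 SYBR Green fluorescence (485 ex/535 em) of lysed cultures, incubated overnight at room temperature in the dark, quantifies parasite DNA. Infected erythrocytes at 0.3% parasitemia and 2.5% hematocrit were exposed 72 h; values normalized to DMSO and 0.29 uM artemisinin controls.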

T1 sequence (P35557 whole entry, looked up): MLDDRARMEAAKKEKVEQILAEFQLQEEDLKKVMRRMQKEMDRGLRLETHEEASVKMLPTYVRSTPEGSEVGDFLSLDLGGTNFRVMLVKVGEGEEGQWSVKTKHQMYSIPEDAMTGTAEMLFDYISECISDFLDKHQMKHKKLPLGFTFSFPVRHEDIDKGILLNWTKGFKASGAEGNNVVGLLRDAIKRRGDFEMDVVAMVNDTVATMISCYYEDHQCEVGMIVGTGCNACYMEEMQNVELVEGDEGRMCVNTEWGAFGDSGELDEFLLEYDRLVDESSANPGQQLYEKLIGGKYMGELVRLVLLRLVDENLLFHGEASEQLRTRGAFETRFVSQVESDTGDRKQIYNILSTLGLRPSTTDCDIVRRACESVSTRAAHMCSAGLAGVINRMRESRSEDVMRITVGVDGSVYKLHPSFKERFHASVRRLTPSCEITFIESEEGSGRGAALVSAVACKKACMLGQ
T1 sequence (Q14397 whole entry, looked up): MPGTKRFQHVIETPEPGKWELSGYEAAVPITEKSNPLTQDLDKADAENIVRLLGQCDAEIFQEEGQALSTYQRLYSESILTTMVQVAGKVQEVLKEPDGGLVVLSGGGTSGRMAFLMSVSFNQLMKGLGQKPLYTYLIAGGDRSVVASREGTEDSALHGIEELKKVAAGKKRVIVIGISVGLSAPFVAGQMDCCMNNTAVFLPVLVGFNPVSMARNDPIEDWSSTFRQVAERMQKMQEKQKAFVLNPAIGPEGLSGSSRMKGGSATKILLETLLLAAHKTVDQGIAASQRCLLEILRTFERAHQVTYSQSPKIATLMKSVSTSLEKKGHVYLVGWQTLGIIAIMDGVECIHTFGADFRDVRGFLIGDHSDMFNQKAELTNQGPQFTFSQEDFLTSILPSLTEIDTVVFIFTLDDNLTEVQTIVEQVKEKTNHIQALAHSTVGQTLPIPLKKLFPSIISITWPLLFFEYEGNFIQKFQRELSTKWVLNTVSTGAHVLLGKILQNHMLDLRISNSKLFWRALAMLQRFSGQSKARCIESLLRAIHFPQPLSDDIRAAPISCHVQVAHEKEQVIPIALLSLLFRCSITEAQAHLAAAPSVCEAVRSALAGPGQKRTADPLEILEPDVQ

For COc1cc2c(cc1OC)C1CC(=O)C(CC(C)C)CN1CC2 (configuration not stated), the outcome [1] was “inactive”, the outcome [2] was “inactive” and the outcome [3] was “inactive”. The max response [4] was 30.1% (inactive) and the parasite growth, % of DMSO control [5] was 82.2%.
With CN1C(C(=O)Nc2ccccn2)=C(O)c2sccc2S1(=O)=O the max response [4] was 15.1% (inactive).
In the case of Oc1ccc2ccccc2c1SSc1c(O)ccc2ccccc12, the outcome [1] is reported as “inactive”, the outcome [2] is reported as “inactive” and the outcome [3] is reported as “inactive”. For the same compound, the Potency [4] was 3.55 µM (active) and the parasite growth, % of DMSO control [5] was 6.56%.
In the case of OC(CN1CCN(c2cccc(Cl)c2)CC1)C(c1ccccc1)c1ccccc1 (configuration not stated), the outcome [1] is reported as “inactive”, the outcome [2] is reported as “inactive” and the outcome [3] is reported as “inactive”. For the same compound, the max response [4] was 26.8% (inactive) and the parasite growth, % of DMSO control [5] was 42.2%.
For O=C(CCc1ccc(O)cc1)c1c(O)cc(O)cc1O, the outcome [1] was “inactive”, the outcome [2] was “inactive” and the outcome [3] was “inactive”. The max response [4] was 19.3% (inactive) and the parasite growth, % of DMSO control [5] was 10.4%.
With O=C1NC(=O)C(c2ccccc2[N+](=O)[O-])=C1Nc1ccc(O)c(Cl)c1 the outcome [1] was “inactive”, the outcome [2] was “inactive” and the outcome [3] was “inactive”. The parasite growth, % of DMSO control [5] was 68.6%.
For Nc1nc(N)c(N=O)c(OCC2CCCCC2)n1, the outcome [1] was “inactive”, the outcome [2] was “inactive” and the outcome [3] was “inactive”. For the same compound, the max response [4] was 15% (inactive) and the parasite growth, % of DMSO control [5] was 28%.
In the case of C[C@@H](N)C1CCC(C(=O)Nc2ccncc2)CC1 (some centres not stated), the outcome [1] is reported as “inactive”, the outcome [2] is reported as “inactive” and the outcome [3] is reported as “inactive”. For the same compound, the max response [4] was -0.932% (inactive) and 18% (inactive), the remaining parasite growth % (stronger effect = lower value) [6] was 103% and the activity, percent of control [7] was 103%. It also gave a remaining proliferation (% of control), lower = more inhibition [8] of 94.3% and a parasite growth, % of DMSO control [5] of 85.6%.
With C[C@H](Cc1ccc(O)c(O)c1)[C@@H](C)Cc1ccc(O)c(O)c1 the outcome [1] was “inactive”, the outcome [2] was “inactive” and the outcome [3] was “inactive”. The max response [4] was 4.03% (inactive) and the parasite growth, % of DMSO control [5] was 15.1%.
For O=c1ccc2ccc(O)c(O)c2o1, the outcome [1] was “inactive”, the outcome [2] was “inactive” and the outcome [3] was “inactive”. For the same compound, the parasite growth, % of DMSO control [5] was 169%.
For COc1ccccc1N1CCN(CCN(C(=O)C2CCCCC2)c2ccccn2)CC1, the outcome [1] was “inactive”, the outcome [2] was “inactive” and the outcome [3] was “inactive”. For the same compound, the max response [4] was 6.13% (inactive) and the parasite growth, % of DMSO control [5] was 57.8%.
